Compound activity deposited in PubChem BioAssay by several laboratories.
Most compounds without a hit are left out; they make up all but 3.7% or so of the library.
BoNT-F LC inh = blocks Botulinum neurotoxin F light chain protease; Multiplex microsphere protease cleavage assay, flow cytometry; inhibition, % at 10 µM; 360,000 tested, 0.22% active; AID 588497; in the data active = inhibition above about 35%, passing the limit was not always enough; inconclusive = no clear call, values can overlap the other calls; note: plate controls were buffer without enzyme for full effect and enzyme alone for no effect
MazF activator = increases E. coli MazEF RNase cleavage of RNA; P0AE70; FAM/BHQ RNA-DNA oligo cleavage fluorescence, 5 h; activation, % at 20 µM; 350,000 tested, 0.32% active; AID 504720; in the data active = activation above about 50%
BoNT A protease = blocks Botulinum neurotoxin A light chain protease; AID 588499; inhibition, % at 10 µM; 360,000 tested, 0.17% active; multiplex microsphere protease substrate cleavage, flow cytometry; note: plate controls were buffer without enzyme for full effect and enzyme alone for no effect
Anthrax LF inh2 = anthrax lethal factor protease inhibition. inhibition, % at 10 µM. multiplex microsphere protease cleavage assay, LF. 360,000 tested, 0.12% active; note: plate controls were buffer without enzyme for full effect and enzyme alone for no effect
Bead autofluor = compound fluorescence in toxin protease inhibitor counterscreen. compound autofluorescence counterscreen, microsphere flow cytometry; stronger effect = higher value. 360,000 tested, 3.1% active. fluorescence intensity (test concentration not listed); in the data active = fluorescence intensity above about 16000; inconclusive = no clear call, values can overlap the other calls
Active calls of the source: *; ? = inconclusive; . = not tested or not shown. Cut-off read from the data, not from the text of the source, unless noted: active = inhibition above about 30%; inconclusive = no clear call, values can overlap the other calls; inactive = below that.

SMILES | BoNT-F LC inh | MazF activator | BoNT A protease | Anthrax LF inh2 | Bead autofluor
O=C(CCCn1c(=S)[nH]c2cc3c(cc2c1=O)OCO3)N1CCN(c2ccccn2)CC1 | 8.7 | 5.3 | ? | -1.3 | 19027*
CCCNC(=O)C1(C)CCN(C(=O)c2c(Cl)cccc2Cl)C1 (stereo not given) | 2.0 | . | -0.1 | 0.2 | 3827
CC1(C)CC(=O)C2=C(C1)N(Cc1ccccc1)C(=O)C2(O)C(F)(F)F (stereo not given) | 3.8 | 3.6 | 1.1 | -7.0 | 3135
O=C(NCc1ccc(F)cc1)c1cccc2c1C(=O)c1ccc(N3CCC(N4CCCCC4)CC3)cc1S2(=O)=O | -2.2 | -83.3 | 4.3 | 13.9 | 5563
Cc1nn(CCOc2ccccc2)c(=O)n1-c1ccc(Cl)cc1 | 3.6 | 7.8 | -0.4 | -1.0 | 3910
O=C(Nc1ccn(C2CCC(CO)O2)c(=O)n1)c1ccccc1 (stereo not given) | 6.5 | . | 0.9 | 0.1 | 4997
c1ccc(Cc2nnc3sc(-c4cccnc4)nn23)cc1 | -4.7 | 0.6 | -1.4 | -5.8 | 16689*
Cc1cccn2cc(-c3ccc(F)cc3)nc12 | -1.9 | 6.4 | -1.4 | -3.0 | 23835*
COc1ccc(C)cc1NC(=O)c1cc2ccccc2o1 | -4.0 | 5.6 | ? | -5.8 | 23609*
Cc1cc(=O)[nH]c(SCCCOc2ccccc2Cl)n1 | -1.1 | -4.2 | -1.6 | -0.8 | 20446*
O=C(c1ccccc1)c1c2c(cc3sc4ccccc4[n+]13)-c1cccc3cccc-2c13 | -15.9 | -7.6 | 73.3* | 1.5 | 6966
C=CC[C@@H](CC(=O)N[C@H](CO)Cc1ccccc1)C(=O)N[C@H](COC(=O)[C@@H](CC=C)Cc1ccc(F)cc1)Cc1c[nH]c2ccccc12 | 6.8 | -1.8 | -0.5 | -6.7 | 4188
CSc1ccccc1C(=O)NCC1CCCO1 (stereo not given) | 8.9 | 0.9 | 4.8 | -2.4 | 18506*
COc1ccc(-n2ncc3c(=O)n(CC(=O)NC(C)C)cnc32)cc1 | ? | -0.1 | 4.5 | 5.6 | 3251
COCCNC(=O)c1cc(-c2cccnc2)nc2ccc(Br)cc12 | 1.0 | -4.4 | 0.7 | -0.8 | 23362*
O=C(COC(=O)c1ccco1)c1ccc(S(=O)(=O)N2CCCCC2)cc1 | 8.1 | 4.0 | 1.3 | 2.2 | 6336
Cc1ccc(C)c(C(=O)COC(=O)c2ccccc2N2C(=O)C3C4CCC(C4)C3C2=O)c1 (stereo not given) | -0.5 | -7.7 | ? | -0.9 | 20251*
CC(=O)NC(Cc1ccccc1)C(=O)N1CCN(C(=O)c2cccs2)CC1 (stereo not given) | -0.1 | 3.6 | -0.5 | -2.6 | 16669*
COc1ccccc1NC(=O)c1cc(S(=O)(=O)N2CCc3ccccc32)ccc1F | 1.8 | 6.0 | 1.1 | -0.1 | 5319
CCN(CC)C(=O)C1=C(C)N(CCCOC)C(=O)C(CC(=O)NC2CCCC2)C1 (stereo not given) | -0.4 | 7.1 | 0.2 | -3.7 | 3652
O=[N+]([O-])c1cccc(-c2csc(N/N=C/c3cccc(O)c3)n2)c1 | -9.7 | 47.8 | -0.9 | -5.0 | 2050
CC(C)CCC(CCN1CCOCC1)c1ccc2c(c1)OCO2 (stereo not given) | -0.5 | -3.0 | -1.4 | -1.9 | 20867*
COc1ccc(NC(=O)CSc2nnc(-c3ccco3)n2C)cc1 | -3.7 | 1.0 | -0.1 | -2.4 | 2769
Cc1cccc2cc(C(c3nnnn3Cc3ccccc3)N3CCN(C)CC3)c(=O)[nH]c12 (stereo not given) | 1.1 | 3.6 | 1.0 | -0.1 | 19831*
COc1cc(C(=O)Nc2cc(C)ccn2)ccc1OCC(=O)N1CCOCC1 | 8.4 | 7.1 | -3.0 | 1.8 | 5679
SMILES | BoNT-F LC inh | MazF activator | BoNT A protease | Anthrax LF inh2 | Bead autofluor
CCOc1ccc(CCNC(=O)CS(=O)Cc2nc(-c3ccccc3C)oc2C)cc1OCC (stereo not given) | -98.1 | 3.7 | -48.8 | -18.0 | 20576*
N=C(N)c1ccc(/C=C/c2ccc(C(=N)N)cc2O)cc1 | ? | 59.6* | ? | -5.9 | 5204
Nc1nc(Nc2cccc(F)c2)nc(NCc2ccco2)c1[N+](=O)[O-] | . | 65.9* | . | . | .
COC(=O)C1=C(C)N=C2SCCC(=O)N2C1c1ccc(C(=O)OC)cc1 (stereo not given) | -7.3 | 3.0 | -3.4 | -1.4 | 24822*
O=C(NCc1ccc2c(c1)OCO2)C1CC(=O)N(CCc2ccc(F)cc2)C1 (stereo not given) | 3.4 | -0.4 | -0.6 | 0.9 | 3679
O=C1C2C3c4ccccc4C(c4ccccc43)C2C(=O)N1/N=C/c1cccc(O)c1 (stereo not given) | -3.7 | 5.5 | -1.8 | -2.8 | 17348*
Cc1cc(Nc2cccc(F)c2)n2c(n1)nc1ccccc12 | 10.2 | 57.5* | 0.6 | 6.7 | 4124
C#CCSc1nnc(-c2cccc3ccccc23)o1 | -0.5 | 0.1 | 0.3 | -4.0 | 16238*
COc1c(S(=O)(=O)N2CCN(C(=O)c3ccco3)CC2)ccc(Cl)c1Cl | -3.0 | -11.2 | 0.3 | 7.6 | 4084
COc1ccc(S(=O)(=O)NC2CCCCCC2)cc1C(N)=O | 4.5 | -33.4 | -0.4 | -2.4 | 5950
COc1ccccc1NC(=O)CSc1nc(C)c2c(c1C#N)CCCC2 | -2.2 | -14.3 | -1.9 | -1.3 | 23495*
CC(C)NC(=O)CN1CCN(Cc2nc(C(c3ccccc3)c3ccccc3)no2)CC1 | -4.0 | 7.6 | -0.2 | 0.7 | 4101
Cc1cc(C(=O)Nc2cccc3c2O[C@H](CN(C)CC2CC2)[C@@H](C)CN([C@H](C)CO)C3=O)n(C)n1 | -5.3 | 4.2 | 0.4 | -8.3 | 3903
CCCCN1C(=O)/C(=C/C=C2\SCCN2C)SC1=S | -11.9 | 530.0* | 1.2 | 2.3 | 5456
COc1cccc(CNC(=O)Cn2c(=O)c3cccn3c3ccccc32)c1 | -1.6 | -3.2 | 1.7 | -1.8 | 5731
CCOc1ccc(NC(=O)CSc2nc3ccccc3c(=O)n2CCNC(C)=O)cc1 | 2.2 | 4.8 | 1.7 | -1.0 | 20012*
CC(NC(=O)c1ccc(NC(=O)CC2SC(N3CCCC3)=NC2=O)cc1)c1ccc(F)cc1 (stereo not given) | -8.9 | -8.9 | -2.5 | 1.1 | 9090
COc1ccc(C(CNC(=O)C(C)c2ccc3cc(OC)ccc3c2)N(C)C)cc1 (stereo not given) | 6.6 | 7.7 | -1.7 | -6.1 | 2918
Cn1c(O)c(N=Nc2ccc(F)cc2)c2ccccc21 | 4.1 | 336.6* | 0.0 | -5.3 | 3641
CCOC(=O)C1CCN(Cc2c(O)ccc3ccccc23)CC1 | 0.6 | -2.2 | ? | -0.6 | 19910*
O=C(NCCCN1CCN(Cc2ccccc2)CC1)c1nnc(Cc2c(F)cccc2Cl)o1 | 3.2 | 3.4 | 0.4 | -1.6 | 19523*
COc1ccc(CC(=O)Nc2c(C(=O)N3CCN(c4ncccn4)CC3)oc3ccccc23)cc1 | 9.4 | 6.7 | 6.2 | 6.3 | 4955
CCOc1ccc(-n2c(=O)c3sccc3n(CC(=O)NCc3ccco3)c2=O)cc1 | 9.2 | -7.0 | 8.7 | -10.6 | 19457*
CCOc1ccccc1NC(=O)C1CCCN1S(=O)(=O)c1ccc2c(c1)C(C)(C)C(=O)N2C (stereo not given) | -7.6 | . | -0.5 | -0.7 | 5526
Cc1cc(C(=O)Nc2ccon2)ccc1[N+](=O)[O-] | -5.8 | 12.9 | -0.1 | 4.7 | 5571
CC(=O)Nc1ccc(NC(=O)N2CCCCC2)cc1 | -2.5 | 0.6 | -0.5 | -2.6 | 3218
CCCCn1cnc2c1c(=O)n(C)c(=O)n2C | -7.2 | -1.1 | -3.2 | -3.4 | 23846*
